This is part of a sample that, as a whole, favours compounds with a hit. Of some 83,000 tested, about 20% had one in any assay.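 Note: values are percent growth. 100 is the growth of untreated cells, values between 100 and 0 indicate rising inhibition; between -100 and 0 indicates cell death.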 Unmarked numbers belong to inactive results. Active and inactive are the calls of the source. How the source made its calls: active means growth percent below 10; inactive means the rest.
Experiments:
Test in all cases: NCI-60 one-dose screen, 48 h (100 = growth as untreated, 0 = no growth, -100 = all killed)
[1] = tested on: SK-MEL-2 melanoma; conditions: 10 µM unless noted
[2] = tested on: EKVX NSCLC; conditions: 10 µM unless noted
[3] = tested on: SN12C renal; conditions: 10 µM unless noted
[4] = tested on: UO-31 renal; conditions: 10 µM unless noted
[5] = tested on: TK-10 renal; conditions: 10 µM unless noted
[6] = tested on: ACHN renal; conditions: 10 µM unless noted
[7] = tested on: CAKI-1 renal; conditions: 10 µM unless noted
[8] = tested on: A498 renal; conditions: 10 µM unless noted
[9] = tested on: CCRF-CEM leukemia; conditions: 10 µM unless noted
[10] = tested on: MOLT-4 leukemia; conditions: 10 µM unless noted
[11] = tested on: SR leukemia; conditions: 10 µM unless noted
[12] = tested on: RPMI-8226 leukemia; conditions: 10 µM unless noted
[13] = tested on: OVCAR-8 ovarian; conditions: 10 µM unless noted
[14] = tested on: OVCAR-5 ovarian; conditions: 10 µM unless noted
[15] = tested on: OVCAR-4 ovarian; conditions: 10 µM
[16] = tested on: SK-OV-3 ovarian; conditions: 10 µM unless noted
[17] = tested on: OVCAR-3 ovarian; conditions: 10 µM unless noted
[18] = tested on: HS 578T breast; conditions: 10 µM unless noted
[19] = tested on: NCI/ADR-RES ovarian; conditions: 10 µM unless noted
[20] = tested on: IGROV1 ovarian; conditions: 10 µM unless noted

| SMILES | growth [1] | growth [2] | growth [3] | growth [4] | growth [5] | growth [6] | growth [7] | growth [8] | growth [9] | growth [10] | growth [11] | growth [12] | growth [13] | growth [14] | growth [15] | growth [16] | growth [17] | growth [18] | growth [19] | growth [20] |
| --- | --- | --- | --- | --- | --- | --- | --- | --- | --- | --- | --- | --- | --- | --- | --- | --- | --- | --- | --- | --- |
| O=c1c2c3c(sc2n2cnnc2n1Cc1ccccc1)CCCC3 | 97.6% | 71.2% | 105% | 7.39% (active) | 115% | 99.1% | 95.3% | 92.1% | 82.4% | 86.3% | 78.6% | 72.8% | 97.4% | 89.6% | 106% | 106% | 98% | 94.2% | 96.9% |  |
| COc1ccc(C(=O)c2nccc3cc(OC)c(OC)cc23)cc1OC | 108% | 90.1% | 72.1% | 82.8% | 132% | 91.7% | 75.8% | 64.6% | 132% | 103% | 102% | 133% | 94.3% | 86.5% | 108% | 108% | 87.2% | 98% | 83.9% |  |
| O=C(N/N=C/c1ccc([N+](=O)[O-])cc1)c1ccc(Br)o1 | 33.6% | 112% | 102% | -17.5% (active) | 131% | 107% | 106% | 116% | 99.5% | 123% | 106% | 72% | 71.8% | 104% | 99.8% | 79.3% | 121% | 127% | 99.6% |  |
| FC(F)(F)c1ccc2c(c1)Sc1ccccc1N2 | 106% | 91.6% | 100% | 73.6% | 101% | 101% | 82% | 80.7% | 102% | 88.7% | 89.5% | 92.7% | 96.7% | 98.2% | 97% | 105% |  | 85.5% | 104% | 92.6% |
| Nc1cc(NN=C(c2ccc(O)cc2)c2ccc(O)cc2)c([N+](=O)[O-])cc1[N+](=O)[O-] | -93.6% (active) | 97% | 53% | -88.7% (active) | 84.3% | 18.1% | 90.7% | 101% | 91.3% | 69.5% | 39.2% | 74.3% | -75.8% (active) | -50.9% (active) | 76.1% | -44.4% (active) | 82% | 71.4% | 7.33% (active) |  |
| O=[N+]([O-])c1cc([N+](=O)[O-])c(NN=C(c2ccc(O)cc2)c2ccc(O)cc2)cc1Cl | -94% (active) | 38.8% | -78.6% (active) | -98.4% (active) | -57% (active) | -62.7% (active) | 42.3% | 73.4% | 82.1% | 53.4% | 18.8% | 67% | -76.6% (active) | 78.1% | -47.7% (active) | 99.5% | -94.6% (active) | -55.6% (active) | -56.8% (active) |  |
| Cc1ccc(S(=O)(=O)Nc2ccccc2)cc1N | 87.4% | 116% | 91.3% | 81.2% | 121% | 101% | 89.5% | 76.9% | 110% | 96.6% | 92.2% | 123% | 95.4% | 91.3% | 111% | 104% | 95.6% |  | 91% |  |
| O=c1[nH]c(CN2CCN(c3cccc(Cl)c3)CC2)nc2cc(Cl)ccc12 | 46.7% | 105% | 89.3% | 9.86% (active) | 106% | 97.5% | 99.4% | 114% | 105% | 120% | 89.7% | 34.7% | 46.2% | 85.3% | 104% | 82.1% | 100% | 99% | 86.4% |  |
| NC(=O)c1c(NC(=O)COC(=O)Cc2ccccc2F)sc2c1CCC2 | 99.9% | 101% | 109% | 72.6% | 124% | 109% | 99% | 117% | 108% | 86.6% | 125% | 130% | 39.4% | 111% | 114% | 104% | 112% | 109% | 110% |  |
| ClC1=C(Cl)C(Cl)=C(Cl)C1=Cc1ccccc1 | -28% (active) | -4.72% (active) | -57% (active) | -87.1% (active) | -36.3% (active) | -35.5% (active) | -37.9% (active) | -74.1% (active) | 8.52% (active) | 2.93% (active) | 4.43% (active) | -22.7% (active) | -18.9% (active) | -60.9% (active) | -20.3% (active) | 38.8% | -96.5% (active) | 6.95% (active) | -26.5% (active) |  |
| CCCCN(CC)CC(CC)Nc1cc(OC)cc2cccnc12 (stereo not given) | 115% | 128% | 99.7% | 102% | 100% | 104% | 111% | 112% | 99.6% | 111% | 113% | 105% | 103% | 103% | 115% | 127% | 107% |  | 101% |  |
| Cc1cc(-c2ccc(N=Nc3c(S(=O)(=O)O)cc4cc(S(=O)(=O)O)cc(N)c4c3O)c(C)c2)ccc1N=Nc1cc(S(=O)(=O)O)c2ccccc2c1O | 111% | 81.1% | 98.1% | 73.1% | 102% | 95.4% | 78.9% | 96.4% | 106% | 102% | 106% | 98.5% | 96.6% | 86.8% | 105% | 93.4% |  | 90.7% | 97.2% | 95.8% |
| COc1ccc(OC)c(NC=O)c1 | 116% | 101% | 107% | 92% | 102% | 106% | 95.7% | 103% | 127% | 88.2% | 83.3% | 127% | 104% | 108% | 103% | 110% | 117% | 106% | 109% |  |
| CCN(CC)CCS(=O)(=O)CCNc1ccnc2cc(Cl)ccc12 | 15.2% | 26.7% | 18.5% | -25.6% (active) | 13.5% | 7.29% (active) | 8.63% (active) | -29.1% (active) | 3.54% (active) | -30.1% (active) | 6.28% (active) | -4.96% (active) | 14.5% | 18.6% | 24.7% | 22.5% | -14.9% (active) |  | -14.2% (active) |  |
| CC1=C/C(=C(\c2cc(C)c(O)c(C(=O)O)c2)c2c(Cl)cccc2Cl)C=C(C(=O)O)C1=O | 104% | 95.3% | 97.1% | 67.8% | 108% | 92.7% | 88.1% | 110% | 103% | 102% | 102% | 102% | 100% | 106% | 108% | 93.3% |  | 99.2% | 99.9% | 101% |
| O=c1cc(-c2ccccc2)oc2c(O)c(O)ccc12 | 85.4% | 90% | 68.7% | 36.2% | 75.2% | 40.1% | 37.4% | 73.1% | 41.6% | 55.9% | 36.6% | 45.6% | 52.8% | 62.9% | 61.6% | 76.7% | 5.27% (active) | 91.4% | 24.5% |  |
| COc1ncc(-c2ccc3nccc(C#CCCCCC(=O)NO)c3c2)cc1NS(=O)(=O)c1ccc(F)cc1F | -60.7% (active) | 4.18% (active) | 15% | 8.08% (active) | -25.1% (active) | 10.7% | 6.12% (active) | -76.1% (active) | -8.34% (active) | -18% (active) | -24.5% (active) | -25.1% (active) | -12.8% (active) | 4.43% (active) | 24.9% |  | -31.6% (active) | -23.8% (active) | 55.3% | -21.6% (active) |

Reference: PubChem BioAssay (NCI)
